HT1080 IDH1KD tx – toxicity to HT-1080 IDH1 knockdown cells (counter line). 360,000 tested, 2% active. AID 686971. HT-1080 IDH1 knockdown viability, ATP luminescence, 48 h. Potency, µM (doses to about 46.1 µM), for inactives: top-dose activity, negative = toxicity, most hits filed as cytotoxic;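 also: potency is read from the fitted curve at half-maximal effect; 0% = DMSO wells and -100% = cell-free medium wells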
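CellTiter-Glo luminescence after 48 h compound exposure at 37 degrees C of IDH1-knockdown HT-1080 cells in 5% FBS RPMI. %Activity scaled between DMSO wells and cell-free media wells, with curves fitted and assigned curve classes.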
DT40 TDP1 CPT – growth inhibition of DT40 Tdp1-/-;hTDP1 cells with camptothecin (screen for TDP1 inhibitors). AID 686979. Potency, µM (top dose mostly 46.2 µM), for the others: top-dose activity change, negative = growth inhibition, hits mostly inhibitors. 420,000 tested, 12% active. chicken DT40 Tdp1-/-;hTDP1 cells + 20 nM CPT, ATP luminescence, 48 h; also: potency is read from the fitted curve at half-maximal effect; nearly all actives have a fitted effect of over 55% in size
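Cell growth measured by CellTiter-Glo luminescence after a minimum 48 h, 37 C compound exposure with 20 nM CPT in Tdp1-knockout DT40 cells stably expressing hTDP1, seeded 400/well; qHTS titration format.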
IL1B secr inh – inhibitors of inflammasome signaling (IL-1 beta secretion) | THP-1 LPS/ATP IL-1B secretion, AlphaLISA, 16 h; stronger effect = lower value | activity change, % at 57.5 µM | 360,000 tested, 4.7% active | AID 743279; in the data active = activity change below about -50%; inconclusive = mostly about -30% to -49%
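THP-1 cells pretreated 1 hr with compounds (up to 57.5 uM final), then stimulated with LPS (250 ng/mL final) plus ATP (1.25 mM final); secreted IL-1B measured by AlphaLISA after 16 hr, decreased signal indicating inhibition.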
DT40 TDP1 no CPT – qHTS for Inhibitors of human tyrosyl-DNA phosphodiesterase 1 (TDP1): qHTS in cells in absence of CPT; DT40 Tdp1-/- hTDP1 cells, no CPT, ATP luminescence, 48 h; Potency, µM (titrated, usually from 46.2 µM), inactives show top-dose activity change, negative = growth inhibition, most hits filed as inhibitors; 420,000 tested, 15% active; AID 686978, 2013; also: potency is read from the fitted curve at half-maximal effect; nearly all actives have a fitted effect of over 55% in size
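DT40 Tdp1-/-;hTDP1 cells, no CPT (DMSO vehicle only), 400 cells/well; compounds pin-transferred; ≥48 hr, 37 °C; CellTiter-Glo 30 min RT dark, luminescence read.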
HT1080-NT tox – kills 2HG-producing HT-1080-NT fibrosarcoma cells; 360,000 tested, 1.6% active; AID 686970; HT-1080-NT fibrosarcoma viability, CellTiter-Glo ATP luminescence, 48 h; Potency, µM (top dose mostly 46.1 µM), without a hit: at the top dose activity, negative = less viability, most hits filed as cytotoxic;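 also: NT is the 2HG producing partner of a matched IDH1 knockdown line; potency is read from the fitted curve at half-maximal effect; 0% = DMSO-treated cells and -100% = media-only wells without cells; nearly all actives have a fitted effect of over 55% in size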
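Fibrosarcoma NT cells, 750 per well in 5% FBS RPMI, were exposed to compound for 48 hours. Viability: CellTiter-Glo luminescence.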
* marks the source's active call; other numbers are inactive results; ? = inconclusive; / = not tested or not shown; [ ] = dose if it differs, or a comment. The list is not random: actives were taken first. Their share in the collection is about 19%. Unless noted, calls follow the shape of the dose curve; as a rule, active = well fitted curve in the direction sought with a large enough effect; inconclusive = small, poorly fitted or top-dose-only effect, or another doubt; inactive = no such curve, though single readings can be large; an effect the other way counts as inactive or inconclusive. Unless noted, % is scaled to controls: 0 for no effect and ±100 for the full control effect.

SMILES	HT1080 IDH1KD tx	DT40 TDP1 CPT	IL1B secr inh	DT40 TDP1 no CPT	HT1080-NT tox
FC(F)(F)c1cccc(Nc2cc(-c3ccccc3)nc3ncnn23)c1	3.9%	-29.5%	-4.8	?	7.1%
CC(NC(=O)c1sc2ccccc2c1Cl)C1CCCO1 (stereo unspecified)	12.2%	20.6µM*	-10.2	?	15.9%
Cc1cccc(-n2c3nc(=O)[nH]c(=O)c-3cc3cc([N+](=O)[O-])ccc32)c1	?	4.61µM*	-100.6*	-113.3%	?
CCOC(=O)C1=CN(Cc2cccc(F)c2)S(=O)(=O)NC1c1ccc(Br)cc1F (stereo unspecified)	?	20.6µM*	-7.2	?	?
CC(=O)C(C)n1c(CN(C)Cc2ccccc2)nc2c1c(=O)n(C)c(=O)n2C (stereo unspecified)	-8.0%	8.2µM*	8.8	8.2µM*	-4.9%
COc1cccc(-c2cc(NCc3cccnc3)ncn2)c1	/	11.3%	/	0.0%	/
O=c1c2sc3ccccc3c2n(Cc2cccc(Cl)c2)c(=O)n1Cc1ccccc1	/	13µM*	/	?	/
O=C(Nc1nnc(SCC(=O)N2CCCc3ccccc32)s1)c1ccccc1	1.0%	13.6%	-12.2	-7.5%	-0.2%
COc1cc([N+](=O)[O-])cc(/C=N/NC(=O)c2ccc(C)nc2)c1O	-18.7%	5.17µM*	0.0	2.91µM*	-1.9%
O=C(CSc1ccc(Cl)cc1Cl)N1CCC(c2nc3ccccc3s2)CC1	-3.6%[9.24 µM]	-17.4%	-17.6	?	-25.2%
S=C(NCc1ccccc1)Nc1cccc2cnccc12	?	11.6µM*	-9.6	18.4µM*	-3.7%
CCCCN(C(=O)c1ccc(N(C)S(=O)(=O)c2ccc(C)cc2)cc1)c1c(N)n(CC(C)C)c(=O)[nH]c1=O	0.3%	-17.8%	-3.6	-2.8%	-1.4%
CC(=O)CC1c2ccccc2C=C(c2ccsc2)N1c1ccc(-c2cccs2)cc1 (stereo unspecified)	4.3%	10.3µM*	50.6	10.3µM*	16.1%
Cc1cccc(N2CCN(C(=O)CCCn3c(=O)[nH]c4ccsc4c3=O)CC2)c1C	/	20.6µM*	/	?	/
COc1ccc(/C(C)=N/Nc2nncc3ccccc23)cc1	1.6%	8.8%	0.7	-18.2%	3.5%
CCn1c(SCC(=O)N2CCN(c3ccccc3)CC2)nnc1-c1ccoc1C	-24.6%	-7.3%	-4.9	-9.5%	-3.2%
COc1ccc(C(=O)N2CCN(c3nc4ccccc4o3)CC2)cc1OC	-1.1%	16.4µM*	16.7	20.6µM*	?
CC1Cc2nc(SCC(=O)Nc3ccc4c(c3)OCCO4)n(C)c(=O)c2S1 (stereo unspecified)	-8.9%	?	-4.9	?	2.1%
Cc1cc(C(=O)CSc2nnnn2-c2ccc(O)cc2)c(C)n1C	22.8%	?	3.0	16.4µM*	7.5%
Cc1ccc(C)c(-c2[nH]ncc2CN2CCCC(CO)(Cc3ccccc3C)C2)c1 (stereo unspecified)	?	7.31µM*	-79.8*	13µM*	?
COC(=O)C1=C(CSc2nc3ccccc3s2)NC(=O)NC1c1ccc(F)cc1 (stereo unspecified)	-10.8%	?	-2.8	?	-18.4%
Cc1ccc(-c2nnc(OCc3cccnc3)c3ccccc23)cc1	-0.6%	-15.0%	-82.6*	?	-14.9%
Cc1cc(Cl)ccc1NC(=S)NCc1ccc(Cl)cc1	8.8%	?	-1.6	23.1µM*	0.5%
Cn1nnnc1SCCNCc1ccccc1F	11.2%	-14.4%	2.0	-5.8%	17.6%
CCc1nc2ccc(C(=O)NCCN3CCOCC3)cn2c1N(C)Cc1ccc(OC)cc1	0.5%	?	-9.2	23.1µM*	?
SMILES	HT1080 IDH1KD tx	DT40 TDP1 CPT	IL1B secr inh	DT40 TDP1 no CPT	HT1080-NT tox
COC(=O)c1c(NC(=O)c2cccc(S(=O)(=O)N3CCN(C)CC3)c2)sc(C)c1C	-25.9%	14.6µM*	-76.8*	14.6µM*	-13.3%
COc1ccc(S(=O)(=O)NC(=O)C2(C)CCN2C(=O)C(C)(C)c2ccccc2)cc1 (stereo unspecified)	0.3%	0.3%	-6.2	-2.8%	1.9%
CCC(c1nnnn1Cc1ccc2c(c1)OCO2)N1CCN(c2ccc(OC)cc2)CC1 (stereo unspecified)	-12.7%	25.9µM*	?	?	-6.2%
O=C(NCC1CCCO1)c1ccc(N2CCCCC2)c([N+](=O)[O-])c1 (stereo unspecified)	1.9%	-7.6%	-6.4	17.3%	13.7%
CCOC(=O)Nc1c(C)n(C)n(-c2ccccc2)c1=O	6.1%	6.2%	8.9	-1.2%	6.1%
CCc1ccccc1NC(=O)Nc1cccn(Cc2ccccc2F)c1=O	-14.5%	?	-25.8	?	-5.9%
CCCC(=O)N1CCC1(C)C(=O)Nc1ncc(C(=O)OC)s1 (stereo unspecified)	?	0.7%	29.1	-6.8%	?
COc1ccc(CNC(=O)c2ccc3c(c2)N(Cc2ccccc2)C(=O)c2ccccc2S3=O)cc1 (stereo unspecified)	/	-0.3%	/	-1.9%	/
COc1cc(NC(=O)COc2cc3oc(=O)cc(C)c3cc2Cl)cc(OC)c1OC	10.4%	8.2µM*	-16.3	5.8µM*	7.0%
COc1ccc(CN(C(=O)Cc2c[nH]c3ccccc23)C(C(=O)NC2CCCCC2)c2ccc(C)o2)cc1 (stereo unspecified)	?	?	-58.9*	18.4µM*	-13.4%
O=C(NCCc1ccccc1)c1ccc(Cn2c(SCc3ccccc3F)nc3cccnc32)cc1	/	16.4µM*	/	18.4µM*	/
CC(C)(C)OC(=O)N[C@@H](Cc1ccccc1)C(=O)N1CCC(C(=O)N[C@@H](Cc2c[nH]c3ccccc23)C(=O)O)CC1	-2.0%	-1.6%	1.7	6.6%	-0.2%
COC(=O)c1cc(C(=O)OCC(=O)NC(=O)c2ccccc2)cc([N+](=O)[O-])c1	17.4%	6.0%	25.3	-18.7%	11.8%
Cc1ccccc1CN1[C@@H](CC2CCCCC2)COCCS1(=O)=O	-14.2%	?	-3.5	12.6µM*	-7.8%
CN(C)c1ccc(C#Cc2ccc3cc(CCO)oc(=O)c3c2)cc1	4.5%	-12.3%	23.5	?	-7.5%
Cc1ccc(C(=O)NCC(=O)OCC(=O)c2ccc(Br)s2)cc1	-11.1%	-0.5%	13.2	-12.2%	-9.7%
CC(=O)Nc1cc(-c2cccc(CO)c2)cn2c(-c3ccc(F)cc3)cnc12	-18.9%	23.1µM*	-22.8	?	-2.1%
CN(Cc1ccccc1)C(=O)c1ccc([N+](=O)[O-])o1	0.5%	23.1µM*	?	?	-10.4%
COc1ccccc1C(CNc1ncnc2sc(C)c(C)c12)N(C)C (stereo unspecified)	-2.4%	?	-5.7	20.6µM*	-10.5%
COC(=O)c1ccc(NC(=O)CSc2nccn2Cc2ccc(Cl)cc2)cc1	/	?	/	-28.4%	/
COC(=O)Cc1ccc(OC(=O)c2cccc(S(=O)(=O)N3CCN(C)CC3)c2)cc1	0.6%	6.2%	10.4	-22.9%	3.7%
Cc1ccccc1C(=O)NC1CCN(Cc2nnnn2Cc2ccccc2)CC1	-3.6%	?	5.0	?	-0.4%
Nc1nonc1C(=O)NCCNCc1cccc(Cl)c1Cl	/	-22.1%	/	-27.4%	/
